Results taken from PubChem BioAssay AID1851 (National Center for Advancing Translational Sciences (NCATS), 2009).
Values joined by “and” are separate entries in the source; they are usually repeats but may differ in a detail not shown here. Identical values can stand only once. Screen size: about 16,000 compounds; about 5,700 (36%) were called active. Inconclusive results (about 24%) are left out. Calls follow the shape of the dose curve; as a rule, active = well fitted curve in the direction sought with a large enough effect; inconclusive = small, poorly fitted or top-dose-only effect, or effect the other way; inactive = no such curve, though single readings can be large or run the other way. This is one part of the list. More than one record can exist for a structure, and the calls need not agree.

Molecular target: Cytochrome P450 1A2 (Homo sapiens) (UniProt P05177)
Test: Cytochrome panel assay with activity outcomes
Details: recombinant CYP, pro-luciferin dealkylation, luminescence, p450-cyp1a2; series mostly up to 57.1 µM; activity, negative = inhibition: at the top concentration
% is scaled to controls: 0 for no effect and ±100 for the full control effect.

Cytochrome P450 1A2 (Homo sapiens), sequence (P05177 whole entry, looked up): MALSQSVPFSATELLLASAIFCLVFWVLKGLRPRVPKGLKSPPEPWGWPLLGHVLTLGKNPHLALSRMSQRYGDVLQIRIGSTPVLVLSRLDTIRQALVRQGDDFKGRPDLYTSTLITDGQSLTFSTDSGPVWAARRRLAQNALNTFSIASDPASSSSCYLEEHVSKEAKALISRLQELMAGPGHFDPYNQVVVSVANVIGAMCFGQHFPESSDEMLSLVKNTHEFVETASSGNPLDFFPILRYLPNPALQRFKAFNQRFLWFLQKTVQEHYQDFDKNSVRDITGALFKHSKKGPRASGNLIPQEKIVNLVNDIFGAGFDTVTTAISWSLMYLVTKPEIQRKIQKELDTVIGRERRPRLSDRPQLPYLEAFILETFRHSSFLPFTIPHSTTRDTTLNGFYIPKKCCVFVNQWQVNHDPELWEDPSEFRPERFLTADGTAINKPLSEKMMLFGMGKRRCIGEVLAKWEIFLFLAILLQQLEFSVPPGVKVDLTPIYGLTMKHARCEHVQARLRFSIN

Row | SMILES | activity, negative = inhibition | AC50
1 | C=C1CC[C@H](O)C/C1=C/C=C1\CCC[C@]2(C)[C@H]1CC[C@H]2[C@@H](C)/C=C\[C@@H](C)C(C)C | 0.111% [at 25.6 µM] (inactive) | –
2 | CC(C)CO/N=C1/C[C@@H](O)[C@@H](O)[C@@H]2[C@H]3C(=O)N(c4ccc(F)cc4F)C(=O)[C@@H]3CC[C@H]12 | 0.352% [at 11.4 µM] (inactive) | –
3 | COc1ccc2cc3cc(C(=O)NCc4ccccn4)oc3nc2c1 | – | 1000 nM (active)
4 | CN(C)c1ncc2nc(-c3cccc(C#N)c3)c(=O)n(CCC#N)c2n1 | – | inactive
5 | Cc1[nH]c2c(C)cccc2c1CCNC(=O)c1ccc2c(c1[N+](=O)[O-])C(=O)c1ccccc1C2=O | -22.8% (inactive) | –
6 | CC(C)CN1CCC2(CC1)CCN(C(=O)c1cccc(F)c1)CC2 | 0.754% (inactive) | –
7 | O=c1c(CCc2ccccc2)nc2cncnc2n1C1CC1 | – | 6310 nM (active)
8 | COc1cccc(Cn2c(=O)c(-c3cc(F)cc(F)c3)nc3cnc(N4CCN(C)CC4)nc32)c1 | -16.9% (inactive) | –
9 | O=C(CSc1ncccn1)Nc1ccc(S(=O)(=O)N2CCCCC2)cc1 | -4.34% (inactive) | –
10 | C[C@]1(C2CCCC2)Cc2cc(OCC(=O)O)c(Cl)c(Cl)c2C1=O | -14.8% (inactive) | –
11 | CN(C(=O)CC(NC(=O)c1ccccc1)(c1ccccc1)c1ccccc1)c1ccccc1 | -7.59% (inactive) | –
12 | O=C(NCC1CCC(C(=O)O)CC1)OCc1ccccc1 (configuration not stated) | -3.85% (inactive) | –
13 | Cc1ccc(OCc2ccc(C(=O)Nc3nccs3)o2)cc1C | – | 631 nM (active)
14 | CC(C)OC(=O)c1cccc(C(=O)Oc2ccc(Br)cc2)n1 | -28.5% (inactive) | –
15 | CCOc1ccc(NC(=S)N(Cc2ccc(Cl)cc2)Cc2ccco2)cc1 | – | 3550 nM (active)
16 | CNc1ncnc2ccc(-c3ccccc3CN(C)C)cc12 | – | 3160 nM (active)
17 | Cc1ccc(C2C(C(=O)c3ccco3)=C(O)C(=O)N2c2nnc(C)s2)cc1 (configuration not stated) | 3.47% (inactive) | –
18 | Cc1cnc(CNc2ncnc3ccc(-c4ccccc4C)cc23)cn1 | – | 6310 nM (active)
19 | O=C(CN1C(=O)c2ccccc2S1(=O)=O)Nc1ccccc1 | -18.7% (inactive) | –
20 | O=C1OCC(c2ccccc2)=C1c1ccc(S(=O)(=O)N2CCOCC2)s1 | – | 25100 nM (active)
21 | O=C(Nc1ccc(F)cc1)c1cc(S(=O)(=O)N2CCCCC2)cs1 | – | 17800 nM (active)
22 | Cc1cnn(-c2ccc3nnc(-c4ccc(Cl)cc4)n3n2)c1 | – | 398 nM (active)
23 | COc1ccccc1CNc1nc(-c2cccnc2)nc2ccccc12 | – | 1000 nM (active)
24 | C/C(=C\C(=O)c1ccc(Cl)cc1)NCc1ccc2c(c1)OCO2 | – | 1000 nM (active)
25 | C=C/C(C)=C/[C@]1(C)SC(=O)C(C)=C1O | 2.06% (inactive) | –
26 | O=C(CSc1nc2ccccc2s1)c1sc2sc3ccccc3[n+]2c1O | – | 5010 nM (active)

Row | SMILES | activity, negative = inhibition | AC50
27 | Cc1ccccc1-c1nccc(-n2ccnc2)n1 | – | 79.4 nM (active)
28 | NCCCS(=O)(=O)O | -4.72% (inactive) | –
29 | COc1ccc(Cc2nnc(NC(=O)c3cccc([N+](=O)[O-])c3C)s2)cc1 | 8.33% (inactive) | –
30 | COc1ccc(COC(=O)N/N=C2/C[C@@H](O)[C@@H](O)[C@@H]3[C@@H]4C(=O)N([C@@H](C)c5ccccc5)C(=O)[C@H]4CC[C@@H]23)cc1 | -1.59% [at 11.4 µM] (inactive) | –
31 | O=C(O)C1CCCCC1C(=O)Nc1ccccc1Cl (configuration not stated) | -11.2% (inactive) | –
32 | COc1cc(OC)c(C(=O)CCCCN2CCC3(CC2)NC(=O)NC3=O)cc1NS(=O)(=O)c1ccc(C(F)(F)F)cc1 | -5.7% (inactive) | –
33 | Cc1c(C(=O)N/N=C/c2ccccc2)sc(=S)n1C | – | 891 nM (active)
34 | Cc1cc(NS(=O)(=O)c2ccc(NC(=O)CN3C(=O)c4ccccc4C3=O)cc2)nc(C)n1 | 3.64% (inactive) | –
35 | CN(C)CCCn1cnc2cc(Cl)c(Cl)cc21 | -19.9% [at 2.29 µM] (inactive) | –
36 | CC(=O)c1ccc(-n2c(CCC(=O)O)ccc2-c2cccs2)cc1 | – | 14100 nM (active)
37 | CCOC(=O)c1ccc(S(=O)(=O)Nc2ccc3cn[nH]c3c2)cc1 | – | 5010 nM (active)
38 | N/C(CC(=O)Nc1cc(C(F)(F)F)ccc1Cl)=N\O | – | 1580 nM (active)
39 | O=C1c2ccccc2C(=O)N1C[C@]1(C(=O)O)NCCS1(=O)=O | -5.5% [at 2.29 µM] (inactive) | –
40 | Nc1nc(-c2cccnc2)cc(-c2cc(-c3cccnc3)nc(N)n2)n1 | -15.9% [at 2.29 µM] (inactive) | –
41 | CCCSc1nc(SCC(=O)NCc2ccccc2)c2c3c(sc2n1)COC(C)(CC)C3 (configuration not stated) | -24.1% (inactive) | –
42 | Oc1ccccc1C1Nc2cccc3cccc(c23)N1 | – | 1000 nM (active)
43 | CO/N=C(\C)CCN1CCCCc2nc(C)c(C)cc21 | -3.72% [at 11.4 µM] (inactive) | –
44 | Cn1cc(-c2nc3cncnc3n(C3CC3)c2=O)c2ccccc21 | – | 200 nM (active)
45 | CCn1c(SCC(=O)NC(=O)NCc2ccco2)nnc1-c1cccs1 | -19.9% (inactive) | –
46 | COCCNc1nc(-c2cccc(NS(C)(=O)=O)c2)nc2ccccc12 | – | 3160 nM (active)
47 | CCn1c(SCC(=O)Nc2nc3ccc(C)cc3s2)nc2c(c1=O)SC(C)C2 (configuration not stated) | – | 1580 nM (active)
48 | CCOC(=O)C(Sc1ncnc2c1sc1nc(N3CCOCC3)c3c(c12)CCCC3)c1ccccc1 (configuration not stated) | -6.83% (inactive) | –
49 | COc1ccccc1-c1nccc(NCc2ccccc2)n1 | – | 2510 nM (active)
50 | Cc1c(Cl)c(S(N)(=O)=O)cc2c1=NC=NS=2(=O)O | -9.57% [at 2.29 µM] (inactive) | –
51 | CC(=O)Nc1ccc(S(=O)(=O)NCC2CCC(C(=O)NCCC(C)C)CC2)cc1 (configuration not stated) | -20.7% (inactive) | –
52 | CC1(C)Cc2c(ccc3ccccc23)C(=O)N1 | – | 3550 nM (active)

Row | SMILES | activity, negative = inhibition | AC50
53 | Cc1ccc(C)c(C(=N)c2ccccc2Cc2ccccc2)c1 | -6.82% [at 2.29 µM] (inactive) | –
54 | O=C(c1ccco1)N1CCC2(CCN(Cc3nccs3)CC2)CC1 | -5.61% (inactive) | –
55 | Cc1ccc(S(=O)(=O)N[C@H](C(=O)O)C(C)C)cc1 | -11% [at 11.4 µM] (inactive) | –
56 | COc1ccc(OC)c2c(=S)c3ccccc3[nH]c12 | – | 63.1 nM (active)
57 | CCOC(=O)O[C@]1(C(=O)COC(=O)CC)CC[C@@H]2[C@@H]3CCC4=CC(=O)C=C[C@@]4(C)[C@H]3[C@H](O)C[C@]21C | -16.4% [at 25.6 µM] (inactive) | –
58 | CCN(CC(=O)NCc1cccs1)S(=O)(=O)c1ccc(C(C)C)cc1 | -27.2% (inactive) | –
59 | Cc1cccc(CN(C)CCc2ccccn2)c1 | -8.65% (inactive) | –
60 | CCc1ccc(NC(=O)C2CCN(S(=O)(=O)c3c(C)[nH]c(=O)[nH]c3=O)CC2)cc1 | -6.06% (inactive) | –
61 | O=C(CSc1nc(-c2ccccc2)nc2ccccc12)Nc1nccs1 | – | 158 nM (active)
62 | CSc1ccc2nnc(-c3cccc(F)c3)n2n1 | – | 3160 nM (active)
63 | O=C(c1cccc(F)c1)N1CCC2(CC1)CN(c1ccncc1)C2 | -7.68% (inactive) | –
64 | C=CCN(CC=C)CC(O)Cn1c2ccccc2c2ccccc21 (configuration not stated) | – | 2000 nM (active)
65 | CC[C@@H](C)[C@H]1O[C@]2(CC[C@@H]1C)C[C@@H]1C[C@H](C/C=C(/C)[C@H](O[C@@H]3C[C@H](OC)[C@H](O[C@@H]4C[C@H](OC)[C@@H](O)[C@H](C)O4)[C@H](C)O3)[C@@H](C)/C=C\C=C3CO[C@@H]4[C@H](O)C(C)=C[C@@H](C(=O)O1)[C@]34O)O2 (tested in a mixture with another compound) | -15.8% (inactive) | –
66 | CCC(CC)c1nnc(NC(=O)COc2ccc3c(C)cc(=O)oc3c2)s1 | -2.2% (inactive) | –
67 | c1csc(CNc2ncncc2-c2ccc3c(c2)OCO3)c1 | – | 200 nM (active)
68 | Cc1ccc(-n2ccnc2SCC(=O)N(CC(C)C)C2CCS(=O)(=O)C2)c(C)c1 (configuration not stated) | -2.42% (inactive) | –
69 | Clc1ccc(COc2ccccn2)cc1Cl | -26.5% (inactive) | –
70 | O=C1C(Cl)=C(Sc2nnc3c4ccccc4c4ccccc4c3n2)C(=O)c2ccccc21 | – | 398 nM (active)
71 | O=C(OCc1cccc(F)c1)c1ccc2c(c1)-c1ccccc1C2=O | – | 3550 nM (active)
72 | O=C(CCCc1ccccc1)N1CCN(c2ccc([N+](=O)[O-])cc2)CC1 | -22.5% (inactive) | –
73 | N#Cc1cc2nc(O)c(O)nc2cc1[N+](=O)[O-] | – | inactive and 39.8 µM (active)
74 | c1ccc(Nc2nc(-c3cccnc3)nc3ccccc23)cc1 | – | 398 nM (active)
75 | Cc1ccc(-n2cnc(=O)c3cccnc32)cc1 | – | inactive
76 | OCCCCNCc1ccc(OCc2ccccc2Cl)cc1 | – | 5010 nM (active)
77 | O=[N+]([O-])c1cc(/C=N/N2CCN(C3c4ccccc4-c4ccccc43)CC2)ccc1Cl | -17% (inactive) | –
78 | CCCn1nc2cc(C(=O)NCc3ccccc3OC)ccc2c1OCC | -23.4% (inactive) | –

Row | SMILES | activity, negative = inhibition | AC50
79 | Cn1c(=O)c2[nH]c(CS(=O)(=O)Cc3nc4c([nH]3)c(=O)n(C)c(=O)n4C)nc2n(C)c1=O | -21.1% [at 2.29 µM] (inactive) | –
80 | COc1cccc(-c2nc(NCc3cccs3)c3ccccc3n2)c1 | – | 316 nM (active)
81 | COc1ccc(-c2cc(C(=O)O)c3c(C)nn(-c4ccccn4)c3n2)cc1 | -1.78% (inactive) | –
82 | CCc1cc2c(=O)n(-c3ccccc3)c(=S)[nH]c2s1 | -27.5% (inactive) | –
83 | CCOC(=O)c1sc2nc3c(cc2c1N)COC(C(C)C)C3 (configuration not stated) | – | inactive
84 | CCN(CC)S(=O)(=O)N1CCC(C(=O)NCc2ccc(C)cc2)CC1 | -10.3% (inactive) | –
85 | O=C(N/C(=C\c1cccs1)C(=O)N1CCCCCC1)c1ccccc1 | -15.2% (inactive) | –
86 | COC(=O)c1ccccc1NC(=O)c1ccc(Cn2cc(Cl)cn2)o1 | – | 1580 nM (active)
87 | Cn1c(=O)c2c(nc(N3CCN(c4ccccn4)CC3)n2Cc2ccc(Cl)cc2Cl)n(C)c1=O | -9.51% (inactive) | –
88 | CC(=O)Nc1ccc2c(c1)C(=Nc1ccc(C(=O)O)cc1)c1ccccc1-2 | – | 316 nM (active)
89 | COc1cc(OC)c(NC(=S)Nc2cccc(C(C)=O)c2)cc1Cl | – | 6310 nM (active)
90 | CCn1cc(C(=O)NCC(=O)OC)c2cc(OC)c(OC)cc2c1=O | -13.6% (inactive) | –
91 | CN(CC(=O)O)Cc1c[nH]c2ccccc12 | -14.8% [at 11.4 µM] (inactive) | –
92 | O=C(O)[C@H](CCc1ccccn1)c1ccccc1 | -12.5% [at 11.4 µM] (inactive) | –
93 | O=c1cc(CF)[nH]c(=S)[nH]1 | -23.3% [at 11.4 µM] (inactive) | –
94 | O=C(O)c1cccc(OCCO)c1 | -14.7% [at 11.4 µM] (inactive) | –
95 | CCCCCCCCCCCCCCC[C@H](O)[C@H](N)CO | -4.79% (inactive) | –
96 | Cc1ccc(C(=O)N/N=C/c2ccc([N+](=O)[O-])s2)cc1 | – | 2820 nM (active)
97 | O=C(O)C1CC2(C1)CC(C(=O)O)C2 (configuration not stated) | -6.34% [at 2.29 µM] (inactive) | –
98 | O=C(CCN1C(=O)c2ccccc2C1=O)NC(=S)Nc1cccc(Cl)c1 | – | 3160 nM (active)
99 | CC1CCCCN1c1nc(-c2ccncc2)nc2ccccc12 (configuration not stated) | – | 355 nM (active)
100 | CO/N=C/c1ccc(N2CCN(C(=O)c3ccc(Cl)cc3Cl)CC2)c([N+](=O)[O-])c1 | -16.1% (inactive) | –
101 | CN(C)[C@H]1C(=O)C(C(=O)NCN2CCCC2)=C(O)[C@]2(O)C(=O)C3=C(O)c4c(O)cccc4[C@](C)(O)[C@H]3C[C@H]12 | -17.5% [at 11.4 µM] (inactive) | –
102 | Nc1ccc(CCNc2ncnc3c2ncn3[C@@H]2O[C@@H](CO)[C@H](O)[C@@H]2O)cc1 | -9.16% (inactive) | –
